Usually inhibition stands for the share of the control response that was lost under treatment.

Values without a mark were called inactive. The rule behind the calls is not given here. Where a SMILES comes first, the peptide text is derived from it. [ ]: non-standard residue; d: D form. ξ: configuration not given here. ξV = CC(C)C(N)C(=O)O

Sequence of Pantothenate synthetase (Mycobacterium tuberculosis (strain ATCC 25618 / H37Rv)) (P9WIL5 whole entry, looked up): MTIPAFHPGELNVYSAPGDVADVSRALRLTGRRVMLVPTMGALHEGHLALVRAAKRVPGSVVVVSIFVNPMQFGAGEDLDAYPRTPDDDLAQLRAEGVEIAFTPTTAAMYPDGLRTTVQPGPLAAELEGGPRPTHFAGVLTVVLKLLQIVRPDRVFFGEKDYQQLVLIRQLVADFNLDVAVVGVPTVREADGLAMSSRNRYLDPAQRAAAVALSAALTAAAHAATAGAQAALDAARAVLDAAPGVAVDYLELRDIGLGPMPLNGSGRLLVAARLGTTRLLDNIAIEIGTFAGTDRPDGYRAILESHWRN

The assay concerns the target Pantothenate synthetase (Mycobacterium tuberculosis (strain ATCC 25618 / H37Rv)) (UniProt P9WIL5). As to the kind of experiment: Coupled enzyme confirmation of inhibitors against recombinant Mtb PanC (AID 375).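 Note: 0% = full reaction with vehicle and 100% = no enzyme background.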 As to conditions: coupled enzyme assay; at 10 µM, stronger effect = higher value.
As to `COc1ccccc1CC(=O)NCC1CCCO1` (stereo not given), the inhibition is 0%.

As to `COc1cc(C(=O)N2CCCC(c3nc(-c4cccs4)no3)C2)cc(OC)c1OC` (stereo not given), the inhibition was 0%.

`CC(=O)NC(C(=O)NCC(N)=O)C(C)C` (stereo not given) (Ac-[ξV]-Gly-NH2): the inhibition is 0%.

As for `CCC(=O)Nc1ccc(NC(=O)CSc2nnnn2C(C)C)cc1`, the inhibition is 0%.

Regarding `Cc1c(Cc2ccccc2)sc(N)c1C(N)=O`, the inhibition is 0%.

Take `CS(=O)(=O)N1CCCC(C(=O)NCCCN2CCc3ccccc3C2)C1` (stereo not given): the inhibition is 2%.

Turning to `CC1(C)CC(=O)N(CC(=O)NCc2ccccc2)c2ccccc2S1(=O)=O`, the inhibition was 0%.

Turning to `Nc1ccc(S(=O)(=O)c2cccc(N)c2)cc1`, the inhibition is 8%.

On to `CCn1c(SCC(=O)Nc2cc(C)on2)nc2sc3c(c2c1=O)CCCC3`, for which the inhibition is 0%.

In the case of `COC(=O)c1ccccc1NC(=O)C1CC(=O)N(c2ccc(F)cc2)C1` (stereo not given), the inhibition is 20%.

As for `Cc1nc(NCc2ccc3c(c2)OCO3)c2oc3ccccc3c2n1`, the inhibition is 1%.

Turning to `Cc1ccc(S(=O)(=O)NCCCNC(=O)N2CCOCC2)cc1`, the inhibition was 0%.

`Cc1ccnc(NC(=O)C2CCCN(S(=O)(=O)c3cnc[nH]3)C2)c1` (stereo not given): the inhibition is 0%.

`O=C(CNS(=O)(=O)c1ccccc1)NCc1ccccn1`: the inhibition was 9%.

Turning to `CCOc1ccc(N2C(N)=NC(N)=NC2(C)C)cc1`, the inhibition is 0%.

With `O=C(C1=C(O)C(=O)N(Cc2ccccc2)C1c1ccncc1)c1ccco1` (stereo not given), the inhibition is 0%.

Consider `CCCC(=O)Nc1c2c(nn1-c1ccc(OC)cc1)CS(=O)C2` (stereo not given), for which the inhibition was 1%.

Consider `COc1ccc(OC)c(NC(=O)CCN2CCN(c3ccccc3F)CC2)c1`, for which the inhibition was 4%.

Regarding `O=C1CC(c2ccccc2)CC(O)=C1C=NCCCN1CCOCC1` (stereo not given), the inhibition was 5%.

For `COCCN(CCOC)S(=O)(=O)c1ccc(C(=O)Nc2nnc(C3CC3)o2)cc1`, the inhibition is 0%.

For the compound `CC1CCCN(S(=O)(=O)c2ccc(C(=O)Nc3nnc(-c4ccccc4Cl)o3)cc2)C1` (stereo not given), the inhibition was 0%.

Take `COc1cc(N=c2ssnc2Cl)cc(OC)c1`: the inhibition is 1%.

Regarding `CC(=O)O[C@H]1C[C@@H]2CC[C@@H]3[C@H](CC[C@@]4(C)[C@H]3C[C@H]([N+]3(C)CCCCC3)[C@@H]4OC(C)=O)[C@@]2(C)C[C@@H]1[N+]1(C)CCCCC1`, the inhibition was 0%.

As to `COc1ccc(C(=O)COC(=O)CCn2nnc(-c3cccs3)n2)cc1`, the inhibition is 0%.

As for `O=C(NCc1ccc2c(c1)OCO2)C1CCC(CNc2c(N3CCCCC3)c(=O)c2=O)CC1` (stereo not given), the inhibition is 0%.

Take `Cc1cc2c(c(=O)o1)C(C13C=CC(CC1)C3)C(C#N)=C(N)O2` (stereo not given): the inhibition is 0%.

In the case of `CC1CN(C(=O)CSc2nnc(-c3ccncc3)n2-c2ccccc2)CC(C)O1` (stereo not given), the inhibition was 1%.

As to `COC(=O)C(C)NC(=O)C12CC3CC(CC(C3)C1)C2` (stereo not given), the inhibition was 0%.

For `COc1cc(NC(=O)Cc2cccs2)ccc1-n1cnnn1`, the inhibition is 10%.

`O=C(c1ccc(Cl)cc1)N1CCCOC1`: the inhibition is 4%.

On to `COc1ccc2cc(C(=O)NCc3ccco3)c(=Nc3ccc(C(=O)O)cc3)oc2c1`, for which the inhibition is 0%.

For `COC(=O)CSc1nc2nc(C)cc(C)n2n1`, the inhibition was 7%.

Consider `Cc1cc(C)c2[nH]c(=O)c(C(c3nnnn3Cc3ccc4c(c3)OCO4)N3CCC(C)CC3)cc2c1` (stereo not given), for which the inhibition is 0%.

Regarding `NC(=O)c1sc2nc3c(c(-c4ccco4)c2c1N)CCC3`, the inhibition was 0%.

As for `O=C(Cn1nc(Cc2ccncc2)c2ccccc2c1=O)N1CCN(C(=O)c2ccco2)CC1`, the inhibition was 0%.

Regarding `c1ccc(-c2cc(CSc3nc4ccccc4[nH]3)on2)cc1`, the inhibition was 0%.

For the compound `CC1CCC2C(C1)c1sc(=O)[nH]c1SC2(C)C` (stereo not given), the inhibition was 2%.

On to `COC(=O)c1[nH]c2ccccc2c1NC(=O)CN1CCC(C(N)=O)(N2CCCCC2)CC1`, for which the inhibition is 0%.

Turning to `Nc1nnnn1/N=C/c1ccccn1`, the inhibition was 0%.

For `Cc1ccc(-n2ncc(C(=O)N3CCc4ccccc4C3)c2NC(=O)c2ccco2)cc1C`, the inhibition was 0%.

(Values after PubChem BioAssay.)
